High-throughput results from PubChem BioAssay.
RGS8-Gao reg = regulators of human RGS8-Galphao interaction; P09471; multiplexed bead flow cytometry, RGS8-Galphao binding; actives lie on both sides; 0.34% of 220,000 active; response (percent of control binding), % at 10 µM; in the data active = response below about 60% or above about 140%; inactive = in between;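 also: Galphao activated as the GDP aluminium fluoride complex binding bead-coupled RGS8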
RGS16-Gao = RGS16-Galphao interaction regulator (human); O15492+P09471; bead-based flow cytometry RGS16-Galphao binding, fluorescence; actives lie on both sides; binding response (% of control), % at 10 µM; 0.38% of 220,000 active; call rule not given here;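 also: Galphao activated by GDP with aluminum fluoride before binding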
Target sequence (O15492 whole entry, looked up): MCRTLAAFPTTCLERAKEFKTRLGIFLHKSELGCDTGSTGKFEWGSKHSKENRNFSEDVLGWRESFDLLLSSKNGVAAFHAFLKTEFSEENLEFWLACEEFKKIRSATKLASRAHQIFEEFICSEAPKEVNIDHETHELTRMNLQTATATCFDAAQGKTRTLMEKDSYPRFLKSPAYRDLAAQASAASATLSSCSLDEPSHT
Target sequence (P09471 whole entry, looked up): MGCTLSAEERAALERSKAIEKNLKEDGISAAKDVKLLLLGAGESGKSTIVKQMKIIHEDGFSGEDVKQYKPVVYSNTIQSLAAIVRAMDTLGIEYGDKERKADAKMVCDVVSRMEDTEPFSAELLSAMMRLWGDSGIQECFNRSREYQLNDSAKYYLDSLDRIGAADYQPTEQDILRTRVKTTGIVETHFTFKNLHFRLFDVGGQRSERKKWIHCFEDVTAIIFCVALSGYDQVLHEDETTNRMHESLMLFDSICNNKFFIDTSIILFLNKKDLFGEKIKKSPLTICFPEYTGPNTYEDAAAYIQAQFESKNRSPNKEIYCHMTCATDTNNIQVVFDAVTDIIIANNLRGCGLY
RGS4-Gao reg = modulates binding of RGS4 to human Galphao; binding response (% of control), % at 10 µM; 0.33% of 220,000 active; Multiplexed bead flow cytometry; actives lie on both sides; in the data active = binding response below about 49% or above about 150%; inactive = in between;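 also: fluorescent Galphao activated with aluminum fluoride binding bead-coupled RGS4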
RGS7-Gao = modulates binding of RGS7 to human Galphao | Multiplexed bead flow cytometry; actives lie on both sides | binding response (% of control), % at 10 µM | 0.35% of 220,000 active | P09471; in the data active = binding response below about 49% or above about 150%; inconclusive = no clear call, values can overlap the other calls; inactive = in between;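 also: fluorescent Galphao held in activated GDP-AlF4 state binding bead-coupled RGS7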
GSH bead fluor = GSH bead compound fluorescence profile | GSH beads flow cytometry, compound fluorescence 488/530 nm; active compounds read high | fluorescence (KMESF) at 10 µM | 0.25% of 190,000 active | AID 1776; in the data active = fluorescence above about 89;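 also: glutathione beads carrying GST-tagged Bcl family fusion proteins plus one bare bead set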
Avidin bead fluor = avidin bead compound fluorescence profile; Avidin beads, compound fluorescence 488/530 nm, flow cytometry; active compounds read high; 0.38% of 220,000 active; fluorescence (KMESF) at 10 µM; in the data active = fluorescence above about 47
A number is an active result; - = inactive; ? = inconclusive; . = no result given. Rows were chosen to be rich in hits. Some 1.2% of all compounds tested hit in one or more screens of this group.

SMILES	RGS8-Gao reg	RGS16-Gao	RGS4-Gao reg	RGS7-Gao	GSH bead fluor	Avidin bead fluor
COc1ccccc1-n1c(O)c(C=Nc2c(C)n(C)n(-c3ccccc3)c2=O)c(=O)[nH]c1=O	-	-	-	-	261	-
CCC(=NCCN1CCOCC1)c1c(O)n(-c2ccccc2C)c(=O)[nH]c1=O	-	-	-	-	-	-
COC(=O)c1c(C)n(Cc2ccc3c(c2)OCO3)c2ccc(O)cc12	-	-	-	-	-	-
CC1(C)CN=C(Nc2ccc(F)c(Cl)c2)S1	-	-	-	?	.	-
C=CCn1c(O)c(C(CC)=NCCc2ccccc2)c(=O)[nH]c1=O	-	-	-	-	-	-
CC(=NCCN1CCOCC1)c1c(O)n(-c2ccccc2C)c(=O)[nH]c1=O	28.1	3.0	-2.9	9.2	-	.
COc1ccc(C(=O)C23CN4CN(CN(C4)C2)C3)cc1	-	-	-	-	-	51
O=C(COc1ccc2ccccc2c1)N1CCN(CC2CC3C=CC2C3)CC1 (centres undefined)	-	-	-	-	-	50
C=CCn1c(O)c(C=NCCN(C)C)c(=O)[nH]c1=O	-	-	-	-	-	-
COc1ccccc1CN1CCN(Cc2ccc(Cl)cc2)CC1	-	-	-	-	-	-
CN(C)P(=NC(=S)c1cccn1C)(N(C)C)N(C)C	-	-	-	-	-	58
Brc1ccc(CN2CCNCC2)s1	-	-	-	-	269	-
O=c1[nH]c(O)c(/C=C2\C=NN=C2c2ccccc2)c(=O)[nH]1	-	-	-	-	266	-
C=CCn1c(O)c(C(C)=NCCc2ccccc2)c(=O)[nH]c1=O	-	-	-	-	-	51
Cc1ccc(NP(=O)(Oc2ccccc2F)Oc2ccccc2F)cc1	-	-	-	-	-	48
N#CCN1CCN(c2ccc(C(F)(F)F)cc2)CC1	-	-	-	-	-	-
S=C1CN=C(c2ccccc2Cl)c2cc(Cl)ccc2N1	-	-	-	-	119	-
Nc1ccc2nonc2c1[N+](=O)[O-]	-	-	-	?	-	-
CC1(C)CSC(Nc2ccc(F)c(Cl)c2)=N1	-	-	-	-	253	-
CCOC(=O)c1c(C)n(Cc2ccc3c(c2)OCO3)c2ccc(O)cc12	-	-	-	-	249	-
CN(C)CCN=Cc1c(O)n(-c2cccc(C(F)(F)F)c2)c(=O)[nH]c1=O	-	-	-	-	266	-
CN(CC1COc2ccccc2O1)c1nc(-c2cccnc2)nc2ccccc12 (centres undefined)	-	-	-	-	-	-
Cc1ccc2c(c1)CC1(CN2C)C(=O)NC(=O)N(c2ccc(C)c(C)c2)C1=O (centres undefined)	-	-	-	-	256	-
CC(=O)C1C2c3ccccc3O[C@@]1(C)N=c1s/c(=C/c3ccoc3)c(=O)n12 (some centres undefined)	-	-	-	-	-	-
CN(C)P(=O)(NC(=O)c1cccn1C)N(C)C	-	-	-	-	-	-
CC(Cc1ccccc1)NC(=O)/C=C/C(=O)O (centres undefined)	-	-	-	-	-	-
CN(C)C1(c2nnnn2CCOC(=O)Nc2ccc(Cl)cc2)CCCCC1	-	-	-	-	-	-
C=CCn1c(O)c(/C(CC)=N/NC(=S)Nc2ccccc2)c(=O)[nH]c1=O	-	-	-	?	.	-
O=C1CN=C(c2ccccc2)c2cc(Br)ccc2N1Cc1cc(=O)n2ccccc2n1	-	-	-	-	184	-
COc1ccc(CNC(=O)C(NC(C)=O)C(C)C)cc1OC (centres undefined)	-	-	-	?	-	-
